Compound activity: PubChem BioAssay, National Center for Advancing Translational Sciences (NCATS)
NS1 function inh = qHTS Assay for Inhibitors of Influenza NS1 Protein Function; Potency, µM (top dose mostly 46.1 µM), without a hit: at the top dose activity, positive = more growth; 270,000 tested, 0.4% active; calls by dose curve; also: actives are rising curves; nearly all actives have a fitted effect of over 50% in size
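Read-out: OD600 growth recovery of NS1-expressing budding yeast. Cells grown overnight at 30C in -URA glucose medium, washed, resuspended and diluted 1:100 in 2% galactose assay medium, pH 6.0. Same strain lacking NS1 served as positive control.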
Tb PYK inh = qHTS of Trypanosoma Brucei Inhibitors; AID 624173, 2012; TbPYK enzyme, Kinase-Glo Plus ATP luminescence, 45 min; pyruvate kinase (Trypanosoma brucei), Q57TT1; 410,000 tested, 0.12% active; Potency, µM (doses to about 76.8 µM), for inactives: at the highest dose activity, negative = inhibition, most hits filed as inhibitors; also: % is scaled to controls: 0 for no effect and ±100 for the full control effect; nearly all actives have a fitted effect of over 50% in size
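Activity of T. brucei pyruvate kinase was followed by Kinase-Glo Plus luminescence after the enzyme reacted 45 min at room temperature with 130 uM ADP (final) and substrate. Test compounds were added before ADP at multiple concentrations.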
Sm TGR block = qHTS Assay for the Inhibitors of Schistosoma Mansoni Peroxiredoxins. Potency, µM (highest dose often 114 µM), for the others: top-dose activity change, negative = inhibition, hits mostly inhibitors. 360,000 tested, 3% active. purified TGR, DTNB reduction, TNB absorbance 405 nm. Schistosoma mansoni thioredoxin glutathione reductase (TGR), Q962Y6; also: % is scaled to controls: 0 for no effect and ±100 for the full control effect; nearly all actives have a fitted effect of over 60% in size
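First, TGR (20 nM dispensed) and NADPH were mixed with compound. Second, a 15 min room-temperature incubation followed. Third, further NADPH and then DTNB were added to start the reaction. Finally, TNB absorbance was monitored kinetically.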
FBPA Giardia inh = qHTS Assay for Inhibitors of Fructose-1,6-bisphosphate Aldolase from Giardia Lamblia | 290,000 tested, 0.71% active | A8B2U2 | purified Giardia FBPA | AID 2451, 2010 | Potency, µM (titrated, usually from 59.6 µM), without a hit: top-dose activity, negative = inhibition, actives largely listed as inhibitors; also: % is scaled to controls: 0 for no effect and ±100 for the full control effect; nearly all actives have a fitted effect of over 55% in size
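40 nM FBPA preincubated 10 min at RT with compound (up to 57.5 uM final), then substrate plus GAPDH/TPI/NAD/arsenate coupling and diaphorase/resazurin added. Fluorescence read after 20 min at RT, 525/598 nm.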
LmPK inh = qHTS Assay for Inhibitors of Leishmania Mexicana Pyruvate Kinase (LmPK) | Q27686 | purified LmPK, Kinase-Glo ATP luminescence, 1 h | Potency, µM (series often up to 57.5 µM), without a hit: top-dose activity change, negative = inhibition, actives largely listed as inhibitors | 290,000 tested, 0.37% active; also: % is scaled to controls: 0 for no effect and ±100 for the full control effect
Target sequence (Q27686 whole entry, looked up): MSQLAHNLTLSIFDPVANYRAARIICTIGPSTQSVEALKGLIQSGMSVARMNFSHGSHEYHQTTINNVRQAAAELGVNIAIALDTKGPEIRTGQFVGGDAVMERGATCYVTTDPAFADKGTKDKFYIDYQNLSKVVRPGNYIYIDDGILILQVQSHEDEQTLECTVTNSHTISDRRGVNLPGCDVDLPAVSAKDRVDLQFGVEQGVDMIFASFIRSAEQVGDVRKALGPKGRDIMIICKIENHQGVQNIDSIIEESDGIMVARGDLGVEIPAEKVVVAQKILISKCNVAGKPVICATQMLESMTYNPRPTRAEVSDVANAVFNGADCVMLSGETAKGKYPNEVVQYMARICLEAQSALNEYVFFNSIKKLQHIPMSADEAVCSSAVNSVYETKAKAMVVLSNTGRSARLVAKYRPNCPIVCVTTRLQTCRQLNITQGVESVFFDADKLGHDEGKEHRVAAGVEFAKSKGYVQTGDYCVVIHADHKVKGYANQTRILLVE
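Pyruvate kinase activity monitored as ATP production (luciferase luminescence). Conditions: 0.1 nM enzyme, 0.5 mM PEP, 0.1 mM ADP, 1 h, RT; normalized against uninhibited and no-enzyme wells.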
RE007 growth inh = qHTS Assay for Inhibitors of the HIV-1 protein Vpr; 360,000 tested, 0.21% active; Potency, µM (titrated, usually from 92.2 µM), for the others: at the top dose activity change, negative = less growth, most hits filed as inhibitors; S. pombe RE007 Vpr strain, BacTiter-Glo ATP luminescence, 24 h; active = well fitted falling curve with a large enough effect; inconclusive = small, poorly fitted or top-dose-only effect; inactive = no such curve, though single readings can be large or run the other way; also: % is scaled to controls: 0 for no effect and ±100 for the full control effect; nearly all actives have a fitted effect of over 50% in size
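Fission yeast RE007 carrying one integrated HIV-1 vpr copy, seeded at OD 0.01 in PMG+AL medium with 23 nL pinned compound. Grown 24 h at 30 degrees; viability read by BacTiter-Glo luminescence after 5 min.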
* marks the source's active call; other numbers are inactive results; u = inconclusive; x = no result given; [ ] = remark or other dose. Most compounds without a hit are left out; they make up all but 3.5% or so of the library. Unless noted, calls follow the shape of the dose curve; as a rule, active = well fitted curve in the direction sought with a large enough effect; inconclusive = small, poorly fitted or top-dose-only effect, or another doubt; inactive = no such curve, though single readings can be large; an effect the other way counts as inactive or inconclusive. Potency is read from the fitted curve at half-maximal effect.

SMILES | NS1 function inh | Tb PYK inh | Sm TGR block | FBPA Giardia inh | LmPK inh | RE007 growth inh
O=C(COC(=O)CCC(=O)c1ccc(F)cc1)NCc1ccc(Cl)cc1 | x | -4% | x | x | x | -1%
COC(=O)[C@@H]1CC[C@H](C)[C@@H](c2ccc(C)cc2)N1C(=O)c1ccc(/C=N\OCC[C@@H]2C=C[C@H](OC(C)=O)[C@H](COC(C)=O)O2)cc1 | x | x | x | 1%[12.9 µM] | x | x
COc1ccc(C(=O)NNC2=NS(=O)(=O)c3ccccc32)cc1OC | 10% | 3% | 1% | -26% | 1% | 11%
O=[N+]([O-])c1ccc(Sc2ccccc2Cl)nc1 | -4% | 4% | u | -2% | 0% | -12%
CCCCC(c1nnnn1CS(=O)(=O)c1ccc(C)cc1)N1CCN(c2ccccc2)CC1 (stereo not given) | 7.1µM* | 5% | 56% | 7% | 1% | -3%
c1ccc(C2Oc3ccccc3C3CC(c4cccs4)=NN32)cc1 (stereo not given) | -41% | -4% | u | -25% | 0% | u
Cc1ccc(OCC(=O)NCc2ccco2)c([N+](=O)[O-])n1 | 0% | 0% | x | 1% | -2% | -11%
c1cc2c(cc1C1CCCCC1)c1c3n2CCN=C3CCC1 | 16% | -8% | 7.9µM* | 10% | -3% | 35%
O=C(Nc1ccc2oc(-c3cccnc3)nc2c1)c1ccc(-c2ccc(OC(F)(F)F)cc2)o1 | x | -8% | 8.9µM* | x | x | x
CCOC(=O)N/N=C/c1ccccc1F | -3% | 1% | -21% | 1% | -24% | -28%
COc1cc(OC)cc(-c2nc3nc(C)c(CCC(=O)Nc4ccc(F)cc4F)c(C)n3n2)c1 | x | 1% | -18% | x | x | x
Cc1ccc2oc(-c3ccccc3)nc2c1 | -16% | -7% | 5% | -8% | 16µM* | -9%
CC(C)(C)OC(=O)N1CCC(c2c(C(=O)NC3CCCCC3)cnn2-c2cccc(Cl)c2)CC1 | x | -1% | 0% | x | x | x
O=C(O)CSc1cc(NS(=O)(=O)c2ccc(Br)cc2)c2ccccc2c1O | -96% | u | 5.6µM* | 7.1µM* | 3.5µM* | -9%
COC(=O)CSc1ncc2c(n1)-c1ccccc1N(Cc1ccc(Cl)cc1)S2(=O)=O | x | -1% | 3% | x | x | x
COc1ccc(CN(C)C(=O)CCl)cc1 | x | 6% | 22µM* | -9% | 7% | -1%
CCOC(=O)CNc1nnc(SCC(=O)OCC)[nH]c1=O | 3% | -20% | 56µM* | 6% | -1% | -5%
Cc1ccc(N(CC(=O)N2CCN(c3cc(Cl)ccc3C)CC2)S(=O)(=O)c2c(C)noc2C)cc1 | x | 0% | 4% | x | x | x
Oc1ccc(O)c(Cc2nc3ccccc3s2)c1 | x | -15% | 50µM* | -2% | -2% | -2%
Clc1nc(CN2CCCCC2)nc2sc3c(c12)CCC3 | 7% | 3% | 22µM* | 0% | 1% | -14%
COc1ccccc1C1C(C#N)=C(N)Oc2cc(C)n(CCCn3ccnc3)c(=O)c21 (stereo not given) | -5% | 6% | 50µM* | u | 1% | -2%
Cn1nnnc1SCC1=C(C(=O)O)N2C(=O)C(NC(=O)Cn3nc(C(F)F)cc3C3CC3)C2SC1 (stereo not given) | x | -3% | 3.5µM* | u | 2% | 2%
COc1cccc2cc(C(=O)C3=C(O)C(=O)N(Cc4ccco4)C3c3cccnc3)oc12 (stereo not given) | 1% | 4% | 25µM* | 10% | 8% | -6%
Cc1ccc(S(=O)(=O)c2c(C)nn(-c3ccccc3)c2OC(=O)c2ccco2)cc1 | 10% | -11% | 35µM* | 24% | 1% | -18%
COc1cc(C2C3=C(CCCC3=O)Nc3c2c(C)nn3-c2cccc(C)c2)cc(OC)c1O (stereo not given) | -23% | -6% | 40µM* | u | 0% | -4%
SMILES | NS1 function inh | Tb PYK inh | Sm TGR block | FBPA Giardia inh | LmPK inh | RE007 growth inh
O=C(NC1CCCCC1)C1COc2ccccc2O1 (stereo not given) | x | -2% | 28µM* | x | x | -8%
NC(=O)CSc1oc(-c2cccs2)nc1S(=O)(=O)c1ccc(Br)cc1 | x | -3% | 1% | x | x | x
O=C(CSc1c2c(nc3cc(Cl)ccc13)CCCC2)NCc1ccccc1Cl | x | 3% | -5% | x | x | x
COc1ccccc1C(=O)Nc1ccc2c(c1)nc1n2CCN(C2CCCCC2)C1 | 21% | 3% | 25µM* | 9% | -1% | -12%
Cc1ccc2nc(Cc3ccc(N)cc3)[nH]c2c1 | -7% | -6% | 10% | u | 1% | -4%
CCOC(=O)CN1C(C(=O)c2ccccc2)=C(OC(=O)c2ccccc2)c2ccccc2S1(=O)=O | x | 0% | -3% | x | x | x
Oc1c(Cl)cc(Cl)cc1C=Nc1cc(C(F)(F)F)ccc1N1CCc2ccccc2C1 | -79% | u | -22% | u | 16µM* | x
Oc1ccc2ccccc2c1C=NC1CCCCC1 | x | 29% | 40µM* | u | 2% | -26%
COC(=O)c1ccccc1NC(=O)c1noc2c1CSc1ccccc1-2 | x | -3% | 3.5µM* | x | x | x
CCN1C(=O)N[C@@H](CCc2ccccc2)[C@@H](C(=O)OC)[C@H]1C | -6% | 0% | 2.2µM* | 7%[12.9 µM] | -7%[11.5 µM] | 2%
COc1ccc2[nH]c3c(c2c1)CCNC3=O | x | 2% | x | 0% | x | x
C#CC[N+]1(CC#Cc2cccc3ccccc23)CCOCC1 | 0% | 4% | 28µM* | 4% | 3% | 8%
CC(=O)c1cccc([N+](=O)[O-])c1 | x | 1% | 0% | x | x | -3%
CC(=O)c1ccc(NC(=O)c2cccc(NC(=O)N3CCSc4ncccc43)c2)cc1 | x | -3%[15.4 µM] | 1% | x | x | x
CCOC(=O)N1CCN(C(=O)CSCC(=O)N=c2sc3ccccc3n2C)CC1 | -1% | -18% | 16µM* | 3% | -3% | -9%
O=C(c1ccccc1)N1CCC(CC2CC(c3cccc(Br)c3)=NO2)(C(=O)NCC2CCCCC2)CC1 (stereo not given) | u | -4% | -1% | 4% | -4% | 9%
